Measured values: PubChem BioAssay AID565 (University of Pittsburgh Molecular Library Screening Center, 2006)
The whole screen tested about 65,000 compounds, of which about 1,200 (1.8%) were called active. The sample as a whole holds a higher share of actives than the screen did. Unmarked numbers belong to inactive results. No stated cut-off is given here; in the data, active means inhibition above about 50%; inactive means the rest.

Biological target: Gag-Pol polyprotein (Human immunodeficiency virus type 1 group M subtype B (isolate HXB2)) (UniProt P04585)
Test: blockers of HIV-1 RNase H RNA/DNA cleavage – biochemical, fluorescence, primary screen (AID 565)
Conditions: RT-RNase H RNA/DNA duplex cleavage, at 10 µM, hits give high values

| SMILES | inhibition |
| --- | --- |
| Cc1ccccc1NC(=O)c1ccccc1 | -3.87% |
| CCOCCCNC(=O)Cc1cc(=O)[nH]c(=O)[nH]1 | 5.5% |
| Cc1ccc2[nH]c3c(c2c1)CN(C(=O)CN1CCN(c2ccccc2)CC1)CC3 | -8.5% |
| O=C(Nc1nc(-c2ccncc2)cs1)C1COc2ccccc2O1 (stereo not given) | 83.8% (active) |
| CCOC(=O)C(C(=O)OCC)C(C#N)c1ccccc1 (stereo not given) | -13.1% |
| COc1ccc(S(=O)(=O)NC2(C(F)(F)F)N=C3SCCN3C2=O)cc1 (stereo not given) | -21.6% |
| CCOC(=O)CSc1nc2sc3c(c2c(=O)[nH]1)CC(C)(C)OC3 | -2.48% |
| CCN(CC)CCCN1C(=O)C(=O)/C(=C(/O)c2c(C)nc3ccccn23)C1c1ccc(C)o1 (stereo not given) | -7.5% |
| OC1CN=C2Sc3ccccc3N2C1 (stereo not given) | -8.76% |
| CCOC(=O)CSc1nc2c(c(=O)n(C)c(=O)n2C)n1Cc1ccccc1F | -12.1% |
| COc1ccc(Cl)cc1NC(=O)c1oc(C)nc1C | 12.9% |
| c1ccc(-c2nnc3n2NC(c2ccc4c(c2)OCO4)S3)cc1 (stereo not given) | 67.9% (active) |
| Cc1ccc(C(=O)CSc2nnc(Cn3nnc4ccccc43)n2C)cc1 | -1.04% |
| CCN(CC)S(=O)(=O)c1ccc2nc(CSc3nnnn3-c3ccc(O)cc3)[nH]c2c1 | 10.6% |
| Cn1c(=NC(=O)c2ccco2)sc2cccc(F)c21 | -27.2% |
| COc1ccc(OC)c2sc(NC(=O)C3COc4ccccc4O3)nc12 (stereo not given) | 1.92% |
| Cn1c(CC(=O)Nc2ccccc2)nnc1SCC(=O)c1ccccc1 | 50.1% (active) |
| CCCCn1c(SCc2ncc(-c3ccccc3)o2)nc2cc(S(N)(=O)=O)ccc21 | -15.2% |
| CCOC(=O)c1sc(NC(=O)c2cc(S(=O)(=O)N3CCOCC3)ccc2C)nc1C | 3.07% |
| CCOC(=O)CSC1=C(C#N)C(c2ccco2)C(C(=O)OCc2ccccc2)=C(C)N1 (stereo not given) | -11.6% |
| CC(=O)N1CCN(c2ccc(NCc3ccc(C(C)C)cc3)cc2)CC1 | -16.6% |
| CCOC(=O)CSc1nc2c(sc(=S)n2CCc2ccccc2)c(=O)n1Cc1ccco1 | 60.1% (active) |
| CCOC(=O)c1ccc(CS(=O)c2ccc(Cl)cc2)o1 (stereo not given) | -8.12% |
| O=c1c2ccccc2nc(CSc2nnnn2-c2ccccc2)n1-c1ccccc1 | 52% (active) |

| SMILES | inhibition |
| --- | --- |
| Cc1cccn2c(=O)c3cc(C(=O)NCc4ccccn4)n(C)c3nc12 | -10.5% |
| COc1cc(C(=O)Nc2nccs2)cc(OC)c1OC | -12.7% |
| O=C(CN1C(=O)CCC1=O)Nc1ccc(S(=O)(=O)N2CCOCC2)cc1 | -11.6% |
| CCOC(=O)c1c(NC(=O)c2ccc(Br)o2)sc2c1CCCC2 | -13% |
| CCC(=O)Nc1cccc(NC(=O)CSc2nnc(-c3ccc(NS(C)(=O)=O)cc3)n2C)c1 | -1.65% |
| O=C(NCCCN1CCN(Cc2ccccc2)CC1)C1CCN(S(=O)(=O)N2CCCC2)CC1 | -16.5% |
| Cc1ccc(-c2nnc(SC(C)C#N)n2N)cc1 (stereo not given) | -0.02% |
| O=c1cc(-c2ccccc2)nc(N2CCCCC2)[nH]1 | -11.7% |
| COc1ccc(COC(=O)c2n[nH]c3ccccc23)cc1F | -42.8% |
| CCOc1cccc(-n2nnnc2-c2ccc(OC)cc2)c1 | -27.8% |
| O=c1nc2s/c(=C\c3ccco3)c(=O)n2nc1Cc1ccccc1 | 5.64% |
| O=P(O)(CP(=O)(c1ccccc1)c1ccccc1)c1ccccc1 | -16.3% |
| Clc1ccc(Cc2nn3c(-c4ccncc4)nnc3s2)cc1 | 53.8% (active) |
| CCc1ccccc1NC(=O)CSc1nnc([C@@H](NC(=O)OC(C)(C)C)C(C)C)o1 | -2.47% |
| COc1cc(C(=O)Nc2oc(-c3ccccc3)c(-c3ccccc3)c2C#N)cc(OC)c1OC | 80% (active) |
| CC(C)(C)c1ccc(C(=O)CSc2ncn[nH]2)cc1 | 82.3% (active) |
| CCOC(=O)c1ccn(-c2nc(-c3ccco3)cc(C(F)(F)F)n2)n1 | -4.86% |
| Cc1nn2c3ccccc3nc2n(C)c1=O | -8.5% |
| COc1ccc(OCC(=O)N2CCOCC2)cc1 | -8.89% |
| Cc1ccc(OCCCC(=O)N2CCOCC2)c(C)c1 | -20.5% |
| CCOc1ccc(Cn2c(SCCCCC#N)nc3c2c(=O)n(C)c(=O)n3C)cc1OCC | 29.2% |
| CN1CCc2c(sc3c2c(NCc2ccco2)nc2nnnn23)C1 | 1.26% |
| O=C(OCc1nnc(-c2ccccc2)o1)c1ccc2c(c1)C(=O)N(CCc1ccccc1)C2=O | 16.2% |
| CCC(=O)NC(=Nc1nc2ccccc2s1)NC(=O)CC | -21.2% |

| SMILES | inhibition |
| --- | --- |
| COCC(=O)Nc1nnc(COc2ccccc2)s1 | -3.37% |
| Fc1ccc(-c2nnc3sc(-c4ccc5c(c4)OCO5)nn23)cc1 | 66.3% (active) |
| Cc1cccc(-n2c(N)cc(=O)nc2SC(C)C(=O)NC2CCCCC2)c1 (stereo not given) | -4.66% |
| COC(=O)C1=C(C)NC2=C(C(=O)c3ccccc32)C1c1ccc(-c2ccc(C(=O)O)cc2)o1 (stereo not given) | 81.9% (active) |
| COc1ccc(N(Cc2cc3cc(OC)ccc3[nH]c2=O)S(C)(=O)=O)cc1 | -0.75% |
| CC1(C)CC(=O)C2=C(C1)NCN(CCCN1CCOCC1)C2 | -6.75% |
| CCCCOC(=O)CNc1nnc(SCC(=O)OCC)[nH]c1=O | 55.9% (active) |
| CCOC(=O)c1c(NC(=O)CSc2nnc(Cc3csc(N)n3)n2C)sc(C)c1C | -19.7% |
| CCC(C)NC(=O)C1CCC(=O)N1Cc1ccc(C)cc1 (stereo not given) | -9.01% |
| CCCc1nc2ccccc2c(=O)n1/N=C/c1ccc(O)c(O)c1 | 88.4% (active) |
| CCOc1ccc(N(CC(=O)OC)S(=O)(=O)c2c(C)noc2C)cc1 | -2.65% |
| Cc1cccc(NC(=O)COc2ccc(Br)cc2C)n1 | -9.39% |
| CC12CCC(C(=O)N(CCC#N)CCC#N)(CC1=O)C2(C)C (stereo not given) | -5.03% |
| Cc1noc(NS(=O)(=O)c2ccc(N3CC(O)=C(c4ccccc4)C3=N)cc2)c1C | -3.39% |
| CCCOC(=O)CC1C(=O)NCCN1Cc1ccc(F)cc1 (stereo not given) | 15.5% |
| CCOC(=O)N1CCN(CC(=O)n2c(C)c(C)c3ccccc32)CC1 | -3.69% |
| COc1cc(-c2nn3c(-c4cccc(C)c4)nnc3s2)cc(OC)c1OC | -7.33% |
| O=C(Nc1nc(-c2ccc3c(c2)OCO3)cs1)c1ccncc1 | -9.11% |
| CCn1c(=O)cc(O)c2ccccc21 | -0.16% |
| CC(Oc1ccc(Cl)cc1)C(=O)Nc1ncccn1 (stereo not given) | -1.55% |
| C/C(=N\O)C1(C)N(O)C(C)(C)C(c2ccc(Br)cc2)=[N+]1[O-] (stereo not given) | -4.23% |
| Oc1ccc2nc(Cc3ccccc3)[nH]c2c1 | -7.13% |
| O=C1c2ccncc2C(=O)N1C1CCCCC1 | -26.2% |
| Cc1nc(C)c(C(=O)Nc2cccc(C)c2C)o1 | 52.9% (active) |

| SMILES | inhibition |
| --- | --- |
| COc1ccc(CNC(=O)c2cc3c(=O)n4ccccc4nc3n(CC3CCCO3)c2=N)cc1 (stereo not given) | -18.1% |
| Cc1nc2ccc(C(=O)N3CCSCC3)cc2s1 | -8.86% |
| CC(C)CNC(=O)C1CCCN(S(=O)(=O)c2ccc(-n3cnnn3)cc2)C1 (stereo not given) | 55.3% (active) |
| Cc1nnc2sc(-c3ccco3)nn12 | 4.12% |
| CC12C(=O)N(n3cnnc3)C(=O)C1C1C=CC2C1 (stereo not given) | 1.01% |
| COc1ccc(CCNC(=O)c2cc3sccc3n2C)cc1OC | -5.6% |
| CCc1nnc(NC(=O)CSc2nnc(COc3ccc(C#N)cc3)n2-c2ccccc2)s1 | 60.1% (active) |
| CCC(=O)N(Cc1cc2cc(OC)ccc2[nH]c1=O)c1ccccc1C | -2.05% |
| COCCNC(=S)c1ccc(OC)cc1 | 88.3% (active) |
| O=C(CCn1c(=S)[nH]c2ccccc2c1=O)NCCCN1CCCC1=O | -8.03% |
| CN(C)c1cc(N)c2ccccc2n1 (tested in a mixture with another compound) | -10% |
| COc1cc2c(cc1NC(=O)CN1CCN(S(=O)(=O)c3ccc(F)cc3)CC1)oc1ccccc12 | 56.4% (active) |
| CCCOC(=O)Nc1ccccc1C(N)=O | -29.1% |
| COc1ccc(C2C(C#N)=C(N)Oc3n[nH]c(C)c32)cc1CN1CCN(c2ccc(F)cc2)CC1 (stereo not given) | -5.93% |
| CCOC(=O)c1c(NC(=O)CSc2nnc(C)c(=O)[nH]2)sc2c1CCC2 | 2.54% |
| C[C@H](NC(=O)OC(C)(C)C)c1nnc(SCC(N)=O)o1 | -8.59% |
| Cc1ccc(C(=O)NC2CCN(C(=O)N3CCOCC3)CC2)cc1 | -0.08% |
| CC1=C(C(N)=O)C(c2ccc3c(c2)OCO3)n2nc(-c3cccc(C)c3)nc2N1 (stereo not given) | 0.45% |
| CCc1c(C)sc(NC(=O)c2ccc(Br)o2)c1C(=O)OC | -67.1% |
| Oc1ccc(-c2csc(Nc3cccnc3)n2)cc1 | 34.2% |
| c1ccc(CSc2nnc(-c3ccco3)c(-c3ccco3)n2)cc1 | 97% (active) |
| CCCS(=O)(=O)N1CCCC(C(=O)NCCN2CCCCC2C)C1 (stereo not given) | -24.4% |
| CCOC(=O)N1CCN(CC(=O)c2ccc3c(c2)CCN3)CC1 | 75.5% (active) |
